{"source": "PubChem BioAssay AID777", "about": "(Sanford-Burnham Center for Chemical Genomics, 2007)", "note": "About 19,000 (20%) of roughly 96,000 compounds were called active. Only a sample is shown. Values without a mark were called inactive.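 Rule for the calls: active = blocking of liver enzyme CYP2C9 beyond about 50% at 5 µM (limit read from the data); inactive = the rest.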", "data": [{"target": "Cytochrome P450 2C9 (Homo sapiens) (UniProt P11712)", "sequence (P11712 whole entry, looked up)": "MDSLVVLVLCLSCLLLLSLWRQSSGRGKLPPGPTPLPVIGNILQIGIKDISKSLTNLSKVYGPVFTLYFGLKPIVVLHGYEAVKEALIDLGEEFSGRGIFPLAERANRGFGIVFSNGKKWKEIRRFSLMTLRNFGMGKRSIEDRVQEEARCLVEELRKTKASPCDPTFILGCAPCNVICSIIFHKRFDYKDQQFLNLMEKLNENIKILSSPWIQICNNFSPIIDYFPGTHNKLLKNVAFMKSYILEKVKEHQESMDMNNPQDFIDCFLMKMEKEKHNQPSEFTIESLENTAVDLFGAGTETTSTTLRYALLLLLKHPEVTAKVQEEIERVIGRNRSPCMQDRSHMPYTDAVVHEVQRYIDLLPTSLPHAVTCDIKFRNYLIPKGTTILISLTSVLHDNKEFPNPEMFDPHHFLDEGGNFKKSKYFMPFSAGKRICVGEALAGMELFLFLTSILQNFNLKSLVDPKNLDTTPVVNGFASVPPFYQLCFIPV", "test": "blockers of cytochrome P450 2C9 activity – biochemical, luminescence, ADME assay, primary screen (AID 777)", "details": "CYP2C9 Supersomes, luciferin-H conversion, at 5 µM, active compounds read high", "values": [{"smiles": "CN(C)CCCn1c(N)c(C#N)c2nc(C#N)c(C#N)nc21", "inhibition": "-11.9%"}, {"smiles": "COC(=O)CCSc1nccn1Cc1ccccc1", "inhibition": "10.8%"}, {"smiles": "CC(C)C(c1nnnn1C1CCCC1)N1CCN(c2ccccc2F)CC1", "note": "(stereo not drawn)", "inhibition": "8.2%"}, {"smiles": "Cc1onc(-c2ccccc2Cl)c1C(=O)NCCn1ccc2ccccc21", "inhibition": "54.6% (active)"}, {"smiles": "COc1cc(-c2nn3c(-c4cccc(C)c4)nnc3s2)cc(OC)c1OC", "inhibition": "74.1% (active)"}, {"smiles": "CCOC(=O)C1=C(c2ccccc2)O/C(=C(/C(=O)OC)C(F)(F)F)S1", "inhibition": "20.8%"}, {"smiles": "CCOC(=O)c1c(NC(=O)CCC(=O)NCc2ccco2)sc2c1CCCC2", "inhibition": "41.9%"}, {"smiles": "CCOc1c2ccc(C(=O)NCc3ccc(OC(F)(F)F)cc3)cc2nn1C", "inhibition": "19%"}, {"smiles": "Cn1c(Cc2csc(N)n2)nnc1SC/C=C/c1ccccc1", "inhibition": "27.1%"}, {"smiles": "O=C(Nc1ccn(Cc2ccccc2F)n1)c1ccc(COc2ccc(Cl)cc2Cl)o1", "inhibition": "92.6% (active)"}, {"smiles": "COC(=O)c1ccc(Sc2ccc(F)cc2)c(N)c1", "inhibition": "43.1%"}, {"smiles": "C=CCn1c(=S)[nH]c2nc3c(cc2c1=O)COC(C)(C)C3", "inhibition": "31.2%"}, {"smiles": "COC(=O)c1sc(=S)n(-c2ccc(Cl)cc2)c1C", "inhibition": "40.2%"}, {"smiles": "CCOC(=O)C1CCN(C(=O)CSc2cc(=O)n(C)c3ccccc23)CC1", "inhibition": "18.3%"}, {"smiles": "COc1cccc(N2CCN(C(=O)C3CCCN(S(=O)(=O)c4cnc[nH]4)C3)CC2)c1", "note": "(stereo not drawn)", "inhibition": "36.6%"}, {"smiles": "O=c1c2c(nc3nc[nH]n13)CCC2", "inhibition": "-10.5%"}, {"smiles": "COc1cc2[nH]c(=S)n(Cc3ccc(C)o3)c(=O)c2cc1OC", "inhibition": "-0.8%"}, {"smiles": "O=C(NCc1ccco1)c1cc(-c2cccnc2)nc2ccc(Cl)cc12", "inhibition": "17.9%"}, {"smiles": "Cc1cc(NC(=O)CSc2nnc(-c3ccc(Cl)s3)o2)no1", "inhibition": "18.4%"}, {"smiles": "Nc1nc2n(n1)C(c1ccco1)CC(c1ccc(Cl)c(Cl)c1)N2", "note": "(stereo not drawn)", "inhibition": "50% (active)"}, {"smiles": "COc1ccc(N(Cc2cc3cc(OC)ccc3[nH]c2=O)S(C)(=O)=O)cc1", "inhibition": "26.9%"}, {"smiles": "Cn1c(C(=O)N2CCC(C(N)=O)CC2)cc2c(=O)n(C)c3ccccc3c21", "inhibition": "-6.8%"}, {"smiles": "O=C(/C=C/Nc1ccccc1)c1cnc(-c2ccccc2)s1", "inhibition": "12.6%"}, {"smiles": "O=C(c1cccc(C(=O)N2CCc3ccccc32)n1)N1CCc2ccccc21", "inhibition": "8.6%"}, {"smiles": "CS(=O)(=O)N(Cc1ccc(Cl)cc1)c1ccc(C(=O)NCCSCc2ccco2)cc1", "inhibition": "74.1% (active)"}, {"smiles": "N#C/C=C1\\Sc2ccccc2C(=O)N1CC(=O)N1CCN(S(=O)(=O)c2ccccc2)CC1", "inhibition": "-15.4%"}, {"smiles": "Nc1c(C(=O)NCc2ccccc2)sc2nc3c(cc12)C(=O)CCC3", "inhibition": "6%"}, {"smiles": "Cc1cc(C)c2c3c(sc2n1)C(c1ccccc1)C(C#N)=C(N)O3", "note": "(stereo not drawn)", "inhibition": "11%"}, {"smiles": "Cc1cc(C=O)c(C)n1-c1ccc(NC2CCCCC2)c([N+](=O)[O-])c1", "inhibition": "15.9%"}, {"smiles": "CCN(CC)c1ccc(C2C3CCCCC3(O)CCN2CC(=O)Nc2ccccc2)cc1", "note": "(stereo not drawn)", "inhibition": "1.4%"}, {"smiles": "CC(C)(C)Oc1ncc(Br)c(OC(C)(C)C)n1", "inhibition": "-16.6%"}, {"smiles": "O=C1CSC(c2cccc(F)c2)N1c1ccc(O)cc1", "note": "(stereo not drawn)", "inhibition": "32.7%"}, {"smiles": "Cc1cc(Cl)c(S(=O)(=O)NCc2cccnc2)cc1OCC(N)=O", "inhibition": "-9.2%"}, {"smiles": "Cc1cccc(NC(=O)/C(=C\\c2ccco2)NC(=O)c2ccccc2)c1", "inhibition": "32.5%"}, {"smiles": "Fc1ccccc1CCNc1nnnn1-c1ccccc1", "inhibition": "31.4%"}, {"smiles": "CN(c1ccccc1)c1ccc(/C=c2\\s/c(=C(/C#N)C(=O)C(C)(C)C)n(Cc3ccco3)c2=O)cc1", "inhibition": "41.9%"}, {"smiles": "Cc1c(CCO)c(=O)n(-c2ccccc2)n1S(=O)(=O)c1ccc(F)cc1", "inhibition": "37.6%"}, {"smiles": "CC1(C)C(=O)C2(CCCCC2)C(=O)OC1c1cccs1", "note": "(stereo not drawn)", "inhibition": "-9.3%"}, {"smiles": "CC(=O)c1ccc(-n2nnnc2SCC(=O)N2CCN(C(=O)c3ccco3)CC2)cc1", "inhibition": "5.3%"}, {"smiles": "O=C(OCC#CCSc1nnc(-c2ccncc2)o1)c1sc2ccccc2c1Cl", "inhibition": "30.1%"}, {"smiles": "Cc1ccc(SC(=O)COc2ccc(C)c(C)c2)cc1", "inhibition": "13.5%"}, {"smiles": "O=C(Cn1cc(C(=O)c2cccs2)c2ccccc21)NCc1cccs1", "inhibition": "93.7% (active)"}, {"smiles": "Cc1cc2nc(-c3ccc(NC(=O)c4cccnc4)cc3)oc2cc1C", "inhibition": "7.6%"}, {"smiles": "COc1ccc(OC)c(-n2cc3c(=O)n(C)c(=O)n(C)c3c2)c1", "inhibition": "78.8% (active)"}, {"smiles": "CC(=O)c1cccc(NC(=O)N2CCCC2C(=O)NCCC(C)C)c1", "note": "(stereo not drawn)", "inhibition": "9.2%"}, {"smiles": "O=C(NCc1cccnc1)c1ccc(CS(=O)(=O)c2ccc(Br)cc2)o1", "inhibition": "95.6% (active)"}, {"smiles": "CCNC(=S)Nc1cccc(Cl)c1C", "inhibition": "16%"}, {"smiles": "O=C(COC(=O)c1ccc2c(c1)OCCO2)NCc1ccccc1", "inhibition": "-9.3%"}, {"smiles": "Cc1ccc(-c2csc(-c3c[nH]c4ccccc34)n2)cc1", "inhibition": "9.8%"}, {"smiles": "CC(C)(C)NC(=O)C(c1ccco1)N(Cc1ccc2c(c1)OCO2)C(=O)Cn1nnc2ccccc21", "note": "(stereo not drawn)", "inhibition": "16.8%"}, {"smiles": "CCOC(=O)N1CCC(NC(=O)c2cnn3ccccc23)CC1", "inhibition": "9.8%"}, {"smiles": "COCCOC(=O)C1=C(C)NC(=O)CC1c1cc2c(cc1Br)OCO2", "note": "(stereo not drawn)", "inhibition": "8.2%"}, {"smiles": "Cc1cc(C)cc(NS(=O)(=O)c2ccc(Oc3ncc(C(F)(F)F)cc3Cl)cc2)c1", "inhibition": "47.2%"}, {"smiles": "CC1=C(C(=O)Nc2ccccc2)C(c2cccs2)C(C#N)=C(SCC#N)N1", "note": "(stereo not drawn)", "inhibition": "87.5% (active)"}, {"smiles": "CN(C)c1ccc(/C=C2\\NC(=S)N(Cc3ccccc3)C2=O)cc1", "inhibition": "66.2% (active)"}, {"smiles": "Cc1ccc(Cl)cc1NC(=O)COC(=O)C1CCCCC1", "inhibition": "28.6%"}, {"smiles": "O=C(CSCc1ccccc1)N1CCc2ccccc21", "inhibition": "-12.4%"}, {"smiles": "O=S(=O)(NCc1cccnc1)c1ccc(Cl)nc1", "inhibition": "6.6%"}, {"smiles": "O=C(c1ccco1)N1CCN(C(=O)C2c3ccccc3Oc3ccccc32)CC1", "inhibition": "58.3% (active)"}, {"smiles": "Cc1nc2ccc(S(=O)(=O)NCC(=O)O)cc2s1", "inhibition": "-5.2%"}, {"smiles": "CCCCc1nc2c(=O)[nH]c3ccccc3c2o1", "inhibition": "-4.4%"}, {"smiles": "CCNS(=O)(=O)c1ccc(NC(=O)Nc2cccc(OC)c2)cc1", "inhibition": "59.5% (active)"}, {"smiles": "O=C(c1cnn2ccccc12)N1CCc2ccccc21", "inhibition": "-42.7%"}]}]}
